Assay outcomes as filed in PubChem BioAssay.
Pf growth 48h: inhibits P. falciparum growth in the first generation, 48 h. Potency, µM (top dose mostly 28.7 µM), actives largely listed as inhibitors. P. falciparum luciferase growth in erythrocytes, 48 h. AID 504832. 5.9% of 310,000 active; active = well fitted inhibition curve with a large enough effect; inconclusive = small, poorly fitted or top-dose-only effect, or another doubt; inactive = no such curve, though single readings can be large or run the other way
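Compounds are pin-transferred into medium, infected erythrocytes (2% hematocrit, 0.1% parasitemia final) are added, and plates sit one parasite generation at 37 C in 5% CO2. Detection reagent is then added and luminescence measured.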
CHX counter-1: affects cycloheximide protein synthesis inhibition readout, counter-screen; max response, %; cell reporter, cycloheximide protein synthesis inhibition counterscreen; 12% of 300,000 active; in the data active = max response mostly above about 13%, no sharp cut-off; inactive = mostly below about 14%; note: read at 38.3 µM for the half of the compounds with a filed dose
SARS PLP yeast: SARS-CoV PLP inhibition in yeast | 0.19% of 330,000 active | S. cerevisiae expressing SARS-CoV PLpro, growth rescue | Potency, µM (series often up to 32.9 µM), hits mostly activators; note: nearly all actives have a fitted effect of over 55% in size
NS1 function inh: influenza NS1 inhibition; 0.4% of 270,000 active; Potency, µM (titrated, usually from 46.1 µM); note: actives are rising curves; nearly all actives have a fitted effect of over 50% in size
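S. cerevisiae expressing influenza A NS1, grown in glucose, washed, then diluted 1:100 into pH 6.0 -URA galactose medium with 23 nl compound. Growth recovery read as OD600; NS1-free strain serves as control.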
Pf growth 96h: P. falciparum growth inhibition at 96 hours; P. falciparum luciferase reporter growth, 96 h; Potency, µM (highest dose often 28.7 µM), actives largely listed as inhibitors; 6.9% of 320,000 active; active = well fitted inhibition curve with a large enough effect; inconclusive = small, poorly fitted or top-dose-only effect, or another doubt; inactive = no such curve, though single readings can be large or run the other way
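Cell-based qHTS: luciferase-tagged P. falciparum in erythrocytes (2% hematocrit, 0.05% parasitemia final) incubated with compounds for 96 hours, 37 C, 5% CO2; luciferase detection reagent then added and luminescence measured.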
Shiga toxin inh: Shiga toxin inhibition | Vero cells, Shiga toxin protein synthesis inhibition reporter | inhibition, % at 38.7 µM | 9.2% of 290,000 active; in the data active = inhibition mostly above about 28%, no sharp cut-off; inactive = mostly below about 43%
CHX counter-2: affects protein synthesis reporter in cycloheximide counter-screen; AID 2318; shares compounds with Shiga toxin inh; Cycloheximide counterscreen, protein synthesis reporter, Shiga toxin assay; Potency, µM (series often up to 38.3 µM), hits mostly activators; 3% of 510 active
Numbers stand for hits. Rows were chosen to be rich in hits. Some 21% of all compounds tested hit in one or more screens of this group. Unless noted, calls come from the whole dose curve.

`Cc1c(NC(=O)c2ccc3c(c2)OCO3)cccc1-c1nc2ccccc2o1` gave Pf growth 48h inactive, CHX counter-1 inactive, SARS PLP yeast inactive, NS1 function inh inactive, Pf growth 96h inactive, Shiga toxin inh 39 and CHX counter-2 inactive.
C/C1=C\[C@@H](O)C(C(C)C)C(OC(=O)c2ccc(O)cc2)C/C(C)=C/CC1 (stereo partly drawn) was read as CHX counter-1 inactive, Shiga toxin inh 24 and CHX counter-2 inconclusive.
COC(=O)C1=C(C)N(C)C(=S)N(C)C1c1cccc(Br)c1 (stereo not drawn) was read as Pf growth 48h inconclusive, CHX counter-1 inactive, SARS PLP yeast inactive, NS1 function inh inactive, Pf growth 96h inactive and Shiga toxin inh inactive.
Screening Cc1cccc(CCN2CCN=C2Nc2ccccc2)c1 returned Pf growth 48h inconclusive, SARS PLP yeast inactive and Pf growth 96h inconclusive.
Screening Cc1oc(C(C)(C)C)cc1C(=O)NCC(=O)NCC(=O)O returned Pf growth 48h inconclusive, CHX counter-1 inactive, SARS PLP yeast inactive, NS1 function inh inactive, Pf growth 96h inactive, Shiga toxin inh 49.8 and CHX counter-2 inactive.
CCC(=O)N1CCc2cc(S(=O)(=O)N3CCN(c4ccccc4Cl)CC3)ccc21 was read as Pf growth 48h inconclusive, CHX counter-1 inactive, SARS PLP yeast inconclusive, NS1 function inh inactive, Pf growth 96h inconclusive and Shiga toxin inh inactive.
`CCN=C(NS(=O)(=O)c1ccc(Br)cc1)c1ccc(Cl)cc1` gave Pf growth 48h inactive, CHX counter-1 inactive, SARS PLP yeast inactive, NS1 function inh inactive, Pf growth 96h inactive and Shiga toxin inh inactive.
`COC(=O)CSc1nnc(CNC(=O)c2cc(OC)cc(OC)c2)n1-c1ccc(F)cc1` gave Pf growth 48h inactive, CHX counter-1 inactive, SARS PLP yeast inactive, Pf growth 96h inactive and Shiga toxin inh inactive.
`COc1ccc(C2=NN(C(=O)c3ccco3)C(c3cc4ccccc4nc3Cl)C2)cc1` (stereo not drawn) gave Pf growth 48h inactive, CHX counter-1 inactive, SARS PLP yeast inactive, NS1 function inh inconclusive, Pf growth 96h inactive, Shiga toxin inh 28 and CHX counter-2 inactive.
For COc1cccc(NC(=O)CN(C)C(=O)C23CC4CC(CC(Cl)(C4)C2)C3)c1 the results were Pf growth 48h inconclusive, SARS PLP yeast inactive and Pf growth 96h inconclusive.
CC(=O)Nc1ccc(Oc2ccc(-c3noc(C)n3)cc2)cc1 was read as Pf growth 48h inconclusive, CHX counter-1 inactive, NS1 function inh inactive, Pf growth 96h inactive, Shiga toxin inh 81.8 and CHX counter-2 inactive.
Screening Cc1cc(S(=O)(=O)N2CCC3(CC2)OCCN3S(=O)(=O)c2cccs2)ccc1F returned Pf growth 48h inactive, SARS PLP yeast inactive and Pf growth 96h inconclusive.
Screening Cc1ccc2c(=O)n3c(nc2c1)C(Cc1ccccc1)NC(=O)c1ccc(Cl)cc1-3 (stereo not drawn) returned Pf growth 48h inconclusive, SARS PLP yeast inactive and Pf growth 96h inconclusive.
Screening CCN1C(=O)C(C(=O)c2ccccc2)SC1=S (stereo not drawn) returned Pf growth 48h inactive, CHX counter-1 inactive, SARS PLP yeast inactive, Pf growth 96h inactive and Shiga toxin inh inactive.
Cc1nnc(NC(=O)CSc2ccc(-c3ccc(Cl)cc3)nn2)s1 was read as Pf growth 48h inactive, CHX counter-1 inactive, SARS PLP yeast inactive, Pf growth 96h inactive, Shiga toxin inh 30 and CHX counter-2 inactive.
Cc1cccc(OCCCC(=O)Nc2nccs2)c1C was read as Pf growth 48h inactive, CHX counter-1 inactive, SARS PLP yeast inactive, NS1 function inh inactive, Pf growth 96h inconclusive, Shiga toxin inh 29 and CHX counter-2 inactive.
`CC(OC(=O)c1ccc2c(=O)n3c(nc2c1)CCC3)C(N)=O` (stereo not drawn) gave Pf growth 48h inactive, CHX counter-1 inactive, SARS PLP yeast inactive, Pf growth 96h inactive, Shiga toxin inh 51.2 and CHX counter-2 inactive.
For Cc1cc(C)c(S(=O)(=O)NCC2CCC(C(=O)NCc3ccccn3)CC2)c(C)c1 (stereo not drawn) the results were Pf growth 48h inconclusive, CHX counter-1 inactive, SARS PLP yeast inactive, Pf growth 96h inactive and Shiga toxin inh inactive.
